38 molecules from PubChem BioAssay can be followed below.

Active and inactive are the calls of the source. Unless noted, no rule for the calls is given here.

Assay [1] in a line: blood-stage malaria parasite viability loss – strain 3D7, DAPI fluorescence, 100 nL, primary screen (AID 1184).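 Also: parasites grown inside human red blood cells in medium with human serum.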 As to conditions: P. falciparum 3D7 growth, 3 d, higher = more signal.
Assay [2] deals with Homeobox protein Hox-A13 (Mus musculus) (UniProt Q62424). Description: disruptors of Hoxa13 oligonucleotide interaction – biochemical, fluorescence polarization, labeled oligonucleotide, primary screen (AID 1185). The note with it: Hoxa13:DNA binding, 15 min, higher = more signal, called active from +8 up or from −8 down. (Polarisation of emitted light reports the rotation of a fluorescent probe.)

A short description of assay [3]: blockers of DNA damage checkpoint Chk1 activation – imaging, HeLa, hydroxyurea, phospho-Chk1 antibody, percent positive cells, primary screen (AID 1186). As to conditions: hydroxyurea-induced phospho-Chk1 immunofluorescence imaging, higher = more signal.
The nature of assay [4]: blockers of DNA damage checkpoint Chk1 activation – imaging, HeLa, hydroxyurea, phospho-Chk1 nuclear intensity, primary screen (AID 1187). Also: test concentration not given here. The note with it: hydroxyurea-induced phospho-Chk1 immunofluorescence imaging, higher = more signal.

Sequence of Homeobox protein Hox-A13 (Mus musculus) (Q62424 whole entry, looked up): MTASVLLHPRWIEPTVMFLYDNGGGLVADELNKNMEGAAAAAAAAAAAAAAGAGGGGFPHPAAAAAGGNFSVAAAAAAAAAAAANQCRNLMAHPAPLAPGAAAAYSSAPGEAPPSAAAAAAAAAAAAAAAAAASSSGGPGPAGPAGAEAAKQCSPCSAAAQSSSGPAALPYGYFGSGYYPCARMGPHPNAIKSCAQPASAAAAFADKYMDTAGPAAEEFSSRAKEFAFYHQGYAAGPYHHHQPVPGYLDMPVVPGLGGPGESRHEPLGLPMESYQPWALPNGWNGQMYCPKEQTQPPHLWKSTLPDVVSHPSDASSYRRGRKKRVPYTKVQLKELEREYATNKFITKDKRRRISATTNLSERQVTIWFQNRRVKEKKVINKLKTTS

On to `C=C(COC)/C(=C/C[C@H](OC(C)=O)c1cccc(OCCO)c1)c1cc(C(=O)OC)ccc1OC`, for which the z-score in assay [1] was -2.67; in assay [2], -2.39 (inactive); in assay [3] it was -0.283 (inactive); in assay [4] it was -0.727 (inactive).
Consider `NCCCCCCNC(=O)[C@@H]1C[C@@H]2C(=O)N[C@@H](Cc3ccccc3)C(=O)N2[C@@H]1c1ccc(O)cc1`, for which the z-score in assay [1] was -0.18; in assay [2], -1.74 (inactive); in assay [3], 1 (inactive); in assay [4] it was 0.982 (inactive).
Regarding `CCCNC(=O)[C@@H]1c2ccccc2C(=O)N(Cc2cc(C(F)(F)F)cc(C(F)(F)F)c2)[C@H]1c1ccc(CO)cc1`, the z-score was -1.64 in assay [1], -1.94 (inactive) in assay [2], -0.319 (inactive) in assay [3] and 0.0789 (inactive) in assay [4].
In the case of `CO[C@H]1O[C@H](CO)[C@@H](OC(=O)CCc2ccccc2)[C@@H]2OC(=O)[C@H](Cc3ccccc3)C/C=C/C[C@@H](Cc3ccccc3)C(=O)O[C@@H]12`, the z-score is -1.58 in assay [1], -2.71 (inactive) in assay [2], -0.527 (inactive) in assay [3] and -0.474 (inactive) in assay [4].
With `CC(=O)OC(C/C=C\B1OC(C)(C)C(C)(C)O1)c1ccccc1` (configuration not stated), the z-score in assay [1] was -1.41; in assay [2], -1.28 (inactive); in assay [3], -0.873 (inactive); in assay [4], -1.16 (inactive).
For `COC(=O)C1=CC(c2ccc(CO)cc2)=CC(C2CC2)N(C)C=C1C(=O)OC` (configuration not stated) the same measures were -0.591, -8.22 (active), -0.516 (inactive) and -0.732 (inactive).
For `O=C(O)[C@H]1C[C@H]2C(=O)NCC(=O)N2[C@H]1c1cccc(OCCO)c1` the same measures were -0.52, -3.76 (inactive), 0.328 (inactive) and 0.212 (inactive).
For `C=CCN1C(=O)[C@]2(O[C@H](CCn3cc([C@H](O)c4ccccc4)nn3)[C@@H]([Si](C)(C)c3ccc(OC)cc3)[C@@H]2C)c2cc(N3CCOC3=O)ccc21` the same measures were -2.91, -4.64 (inactive), -1.73 (inactive) and -1.22 (inactive).
In the case of `C=CCC(OC(C)=O)[C@@H]1[C@@H](N(Cc2cccc3ccccc23)C(=O)c2cccc3ccccc23)c2cc(OCCCO)ccc2N1C(=O)Cc1ccc(OC)cc1` (some centres not stated), the z-score in assay [1] is -2.48; in assay [2], -1.57 (inactive); in assay [3] it was -0.0578 (inactive); in assay [4], 0.507 (inactive).
For `CC(C)C[C@@H]1NC(=O)[C@@]23C(=O)N[C@@H](Cc4ccccc4)C2[C@H](C)[C@@]2(C)O[C@H]2C3/C=C/CC/C=C/CNC(=O)[C@@H](C)NC1=O` (some centres not stated), the z-score is -2.13 in assay [1], -4.78 (inactive) in assay [2], -0.0396 (inactive) in assay [3] and 0.292 (inactive) in assay [4].
Turning to `O=C1O[C@H](c2ccccc2)[C@H](c2ccccc2)N2[C@H]1[C@@H](C(=O)NC[C@H](O)c1ccccc1)[C@]1(C(=O)Nc3ccc(C#CC4(O)CCCCCC4)cc31)[C@H]2c1ccc(O)cc1`, the z-score was 0.097 in assay [1], -1.84 (inactive) in assay [2], 0.104 (inactive) in assay [3] and 0.572 (inactive) in assay [4].
As for `COc1ccc([Si](C)(C)[C@H]2[C@H](CC(=O)N(CCO)Cc3ccccc3)O[C@@]3(C(=O)N(Cc4ccc(N5CCC5=O)cc4)c4ccccc43)[C@@H]2C)cc1`, the z-score in assay [1] was -1.24; in assay [2] it was -0.622 (inactive); in assay [3] it was -0.632 (inactive); in assay [4], -0.0543 (inactive).
`C=CCN1C(=O)[C@@]2(O[C@@H](CCO)[C@H]([Si](C)(C)c3ccc(OC)cc3)[C@H]2C)c2cc(N3C(=O)c4cccc5cccc3c45)ccc21`: the z-score in assay [1] was -2.57; in assay [2], -2.8 (inactive); in assay [3], -1.22 (inactive); in assay [4] it was -0.751 (inactive).
Take `C[N+](C)(C)CCCC[C@@H]1NC(=O)[C@@H]2C[C@H](C(=O)NCCCCCNC(=O)CS)[C@H](c3ccc(O)cc3)N2C1=O`: the z-score was -0.34 in assay [1], -1.22 (inactive) in assay [2], -0.536 (inactive) in assay [3] and -0.272 (inactive) in assay [4].
Take `[N-]=[N+]=Nc1ccccc1[C@H]1OC(c2ccc(OCCCO)cc2)=N[C@@]1(Cc1ccccc1)C(N)=O`: the z-score in assay [1] is -1.96; in assay [2], -3.95 (inactive); in assay [3] it was -0.313 (inactive); in assay [4], -0.179 (inactive).
For `C=CCN1C(=O)[C@@]2(O[C@@H](CCn3cc(CCO)nn3)[C@H]([Si](C)(C)c3ccc(OC)cc3)[C@H]2C)c2cc(N3C(=O)c4cccc5cccc3c45)ccc21` the same measures were -2.85, -5.26 (inactive), -1.11 (inactive) and -0.144 (inactive).
As for `NC(=O)N1C(=O)C2C(C1=O)C1C=C(c3ccc(CO)cc3)C2C(C2CC2)N1Cc1cc2c(cc1Br)OCO2` (configuration not stated), the z-score in assay [1] was -2.14; in assay [2], -3.21 (inactive); in assay [3], -0.136 (inactive); in assay [4], -0.279 (inactive).
With `C=CCC(OC(C)=O)[C@@H]1[C@@H](N(Cc2cccc3ccccc23)C(=O)Cc2ccc(OC)cc2)c2cc(OCCCO)ccc2N1C(=O)Cc1ccc(OC)cc1` (some centres not stated), the z-score in assay [1] is -2.1; in assay [2] it was -2.18 (inactive); in assay [3], 0.162 (inactive); in assay [4], 0.268 (inactive).
For the molecule `CC(C)N1C(=O)c2ccccc2[C@@H](C(=O)NCc2ccccc2)[C@@H]1c1ccc(CO)cc1`, the z-score in assay [1] was -0.3; in assay [2] it was -0.468 (inactive); in assay [3], -0.67 (inactive); in assay [4], -0.869 (inactive).
Regarding `COCCCN1C(=O)[C@@]2(Cc3ccccc31)c1ccccc1C(=O)N(Cc1ccccc1Cl)[C@H]2c1ccc(CO)cc1`, the z-score was -0.7 in assay [1], -0.759 (inactive) in assay [2], -0.83 (inactive) in assay [3] and -0.981 (inactive) in assay [4].
For `CCOC(=O)C[C@H]1[C@H](OC(=O)Cc2ccc3c(c2)OCO3)[C@@H](NC(=O)c2ccc3ccccc3c2)c2cc(OCCCO)ccc2N1C(=O)c1ccc2ccccc2n1` the same measures were -1.29, -2.66 (inactive), -0.926 (inactive) and -0.612 (inactive).
In the same order, the values of `CC(C)[Si](C#C[Si](C(C)C)(C(C)C)C(C)C)(O[C@H](C)c1cn([C@H](C)c2ccccc2)nn1)C(C)C` are -0.628, -0.0303 (inactive), -0.0899 (inactive) and 0.346 (inactive).
In the case of `C=C(CCCC)/C(=C/C[C@@H](OC(=O)c1ccncc1)c1ccc(OCCO)cc1)c1cnc2ccccc2c1`, the z-score in assay [1] is -2.84; in assay [2], -2.35 (inactive); in assay [3], -0.191 (inactive); in assay [4], -0.181 (inactive).
As for `CN1C=C(C(=O)OCCS(C)(=O)=O)C(C(=O)OCCS(C)(=O)=O)=CC(CCCO)=CC1c1cccs1` (configuration not stated), the z-score in assay [1] is -0.654; in assay [2], -5.5 (inactive); in assay [3] it was -0.084 (inactive); in assay [4], -0.389 (inactive).
In the case of `COCCOC(=O)N1C(=O)[C@@]2(c3cc(C#CCCO)ccc31)[C@H](c1ccccc1OCCO)N1[C@H](c3ccccc3)[C@H](c3ccccc3)OC(=O)[C@H]1[C@@H]2C(=O)NC[C@H](O)c1ccccc1`, the z-score is -2.08 in assay [1], -0.117 (inactive) in assay [2], -0.29 (inactive) in assay [3] and -0.429 (inactive) in assay [4].
For the molecule `CC(C)NC(=O)[C@@H]1c2ccccc2C(=O)N(Cc2cc(F)cc(C(F)(F)F)c2)[C@H]1c1ccc(CO)cc1`, the z-score is -0.327 in assay [1], -2.19 (inactive) in assay [2], -0.121 (inactive) in assay [3] and 0.0894 (inactive) in assay [4].
Turning to `CC(C)C(=C=CC[C@H](O)c1ccc(OCCO)cc1)C[C@H](O)COCc1ccccc1`, the z-score in assay [1] is -2.65; in assay [2], -4.06 (inactive); in assay [3], -0.0011 (inactive); in assay [4], 0.313 (inactive).
For `Cc1ccc(N2C(=O)c3ccccc3[C@](C)(C(=O)NCC(F)(F)F)[C@@H]2c2ccc(CO)cc2)nc1` the same measures were -1.36, -1.16 (inactive), -0.326 (inactive) and -0.277 (inactive).
In the case of `COCCOC(=O)N1C(=O)[C@@]2(c3cc(C#CCNC(N)=O)ccc31)[C@H](C(=O)NC[C@H](O)c1ccccc1)[C@H]1C(=O)O[C@H](c3ccccc3)[C@H](c3ccccc3)N1[C@@H]2c1ccc(O)cc1`, the z-score in assay [1] was 0.418; in assay [2] it was -2.4 (inactive); in assay [3] it was -0.134 (inactive); in assay [4], -0.595 (inactive).
As to `CC(=O)NCCCC[C@@H]1NC(=O)[C@@H]2C[C@H](C(=O)O)[C@H](c3cccc(OCCO)c3)N2C1=O`, the z-score in assay [1] is -0.313; in assay [2], 0.294 (inactive); in assay [3] it was -0.0079 (inactive); in assay [4], 0.165 (inactive).
As to `CCN(CC)c1ccc(N2CC=CC34O[C@@H]5C=CCOC(=O)[C@@H]5[C@H]3C(=O)N(C(C)CO)[C@@H]4C2=O)cc1` (some centres not stated), the z-score in assay [1] is 0.339; in assay [2], -3.29 (inactive); in assay [3], 0.36 (inactive); in assay [4], 0.325 (inactive).
Turning to `CCCCCN1CC=CC23O[C@@H]4/C=C\CCC(C)OC(=O)C4[C@H]2C(=O)N(CCCO)[C@@H]3C1=O` (some centres not stated), the z-score in assay [1] is -0.186; in assay [2] it was -3.86 (inactive); in assay [3], -0.183 (inactive); in assay [4], 0.0885 (inactive).
Take `CC1CC/C=C\[C@H]2OC34C=CCN(C(C)C)C(=O)[C@H]3N(C(CO)C(C)C)C(=O)[C@@H]4C2C(=O)O1` (some centres not stated): the z-score in assay [1] was 0.639; in assay [2] it was -4.54 (inactive); in assay [3], -0.686 (inactive); in assay [4], -0.549 (inactive).
As to `C[N+](C)(C)CCCC[C@@H]1NC(=O)[C@H]2C[C@@H](C(=O)NCCCCCN)[C@@H](c3cccc(OCCO)c3)N2C1=O`, the z-score in assay [1] was -1.09; in assay [2] it was -2.19 (inactive); in assay [3] it was 0.287 (inactive); in assay [4], 0.7 (inactive).
Turning to `O=C1c2ccccc2[C@](Cc2ccccc2I)(C(=O)O)[C@H](c2ccc(CO)cc2)N1Cc1ccccc1Cl`, the z-score in assay [1] is 0.303; in assay [2] it was -4.18 (inactive); in assay [3], -0.679 (inactive); in assay [4], -0.559 (inactive).
For `C=C(C(=O)CC[C@@H](OC(C)=O)c1ccccc1OCCO)C(C)C` the same measures were -1.59, -1.92 (inactive), -0.345 (inactive) and -0.171 (inactive).
In the same order, the values of `COc1ccc([Si](C)(C)[C@@H]2[C@@H](CC(=O)N3CCC[C@H]3CO)O[C@]3(C(=O)N(Cc4ccc(N5CCC5=O)cc4)c4ccccc43)[C@H]2C)cc1` are -0.0482, -2.83 (inactive), -0.245 (inactive) and 0.476 (inactive).
As for `COC(=O)c1c2oc(c1C(=O)OC)C(=O)N[C@@H](C(C)C)Cn1nncc1C1(CCCCC1)NC(=O)N[C@H](CO)CC2`, the z-score in assay [1] was 0.0974; in assay [2], -1.72 (inactive); in assay [3], -0.259 (inactive); in assay [4], 0.158 (inactive).
